Test results as given in PubChem BioAssay AID1159580 (chemical genetic matrix, 2015).
About 2,000 (36%) of roughly 5,500 compounds were called active. Inconclusive results (about 18%) are left out. No stated cut-off is given here; in the data, active means normalized growth mostly below about 0.91 (no sharp cut-off); inconclusive means no clear call, values can overlap the other calls; inactive means mostly above about 0.92. This is one part of the list.

Assay: chemical genetic growth profiling, strain panel (AID 1159580);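 further: tested at 20 µM; growth read once vehicle control cultures reached saturation at 30 °C; 1 = growth at the plate median or of vehicle wells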
Settings: S. cerevisiae deletion strains, growth OD

Measured: normalized growth

CC1=CCCC2C1(C)CCC(C)C2(C)CC/C(C)=C/C[n+]1cn(C)c2c(N)ncnc21 (centres undefined)
inactive: locus YAL021C, strain ccr4, stronger effect = lower value 0.944 | locus YAL030W, strain snc1, stronger effect = lower value 0.986 | locus YBL061C, strain skt5, stronger effect = lower value 1.01 | locus YBR009C, strain hhf1, stronger effect = lower value 0.928 | locus YBR023C, strain chs3, stronger effect = lower value 0.978 | locus YBR171W, strain sec66, stronger effect = lower value 0.977 | locus YBR231C, strain swc5, stronger effect = lower value 0.973 | locus YBR279W, strain paf1, stronger effect = lower value 0.96 | locus YCL011C, strain gbp2, stronger effect = lower value 0.943 | locus YCL016C, strain dcc1, stronger effect = lower value 0.932 | locus YCL069W, strain vba3, stronger effect = lower value 0.961 | locus YCR088W, strain abp1, stronger effect = lower value 0.991 | locus YDL005C, strain med2, stronger effect = lower value 0.984 | locus YDL040C, strain nat1, stronger effect = lower value 0.991 | locus YDR001C, strain nth1, stronger effect = lower value 0.976 | locus YDR069C, strain doa4, stronger effect = lower value 1.01 | locus YDR159W, strain sac3, stronger effect = lower value 1.06 | locus YDR195W, strain ref2 0.992 | locus YDR297W, strain sur2, stronger effect = lower value 0.996 | locus YDR334W, strain swr1, stronger effect = lower value 0.988 | locus YDR335W, strain msn5, stronger effect = lower value 0.955 | locus YEL003W, strain gim4, stronger effect = lower value 0.955 | locus YEL037C, strain rad23, stronger effect = lower value 0.987 | locus YEL061C, strain CIN8 (second series), stronger effect = lower value 0.976 | locus YER015W, strain faa2, stronger effect = lower value 0.963 | locus YER016W, strain bim1, stronger effect = lower value 0.994 | locus YER111C, strain swi4, stronger effect = lower value 0.984 | locus YFR010W, strain ubp6, stronger effect = lower value 0.996 | locus YGL167C, strain pmr1, stronger effect = lower value 0.976 | locus YGL173C, strain kem1, stronger effect = lower value 0.993 | locus YGL227W, strain vid30, stronger effect = lower value 0.985 | locus YGL240W, strain doc1, stronger effect = lower value 0.971 | locus YGL253W, strain hxk2, stronger effect = lower value 0.976 | locus YHR013C, strain ard1, stronger effect = lower value 0.917 | locus YHR027C, strain rpn1, stronger effect = lower value 1 | locus YHR030C, strain SLT2, stronger effect = lower value 0.946 | locus YHR079C, strain IRE1, stronger effect = lower value 0.951 | locus YHR142W, strain chs7, stronger effect = lower value 0.881 | locus YJL092W, strain hpr5, stronger effect = lower value 0.982 | locus YJL095W, strain BCK1 (second series), stronger effect = lower value 1.01 | locus YJL095W, strain BCK1, stronger effect = lower value 0.971 | locus YJL115W, strain asf1, stronger effect = lower value 0.978 | locus YJL129C, strain trk1, stronger effect = lower value 1 | locus YJL154C, strain vps35, stronger effect = lower value 0.983 | locus YJL164C, strain tpk1, stronger effect = lower value 0.935 | locus YJL166W, strain qcr8, stronger effect = lower value 0.963 | locus YJL187C, strain SWE1, stronger effect = lower value 0.991 | locus YJR066W, strain TOR1, stronger effect = lower value 0.94 | locus YKL160W, strain elf1, stronger effect = lower value 0.929 | locus YKR026C, strain gcn3, stronger effect = lower value 1.01 | locus YKR091W, strain srl3, stronger effect = lower value 0.977 | locus YLL001W, strain dnm1, stronger effect = lower value 0.908 | locus YLL026W, stronger effect = lower value 0.984 | locus YLL041C, strain sdh2, stronger effect = lower value 0.987 | locus YLR027C, strain aat2, stronger effect = lower value 0.986 | locus YLR113W, strain HOG1, stronger effect = lower value 0.891 | locus YLR221C, strain rsa3, stronger effect = lower value 1.02 | locus YLR258W, strain gsy2, stronger effect = lower value 0.969 | locus YLR262C, strain YPT6 (second series), stronger effect = lower value 1.03 | locus YLR320W, strain mms22, stronger effect = lower value 1 | locus YLR342W, strain FKS1, stronger effect = lower value 0.919 | locus YLR357W, strain rsc2, stronger effect = lower value 0.929 | locus YLR370C, strain arc18, stronger effect = lower value 0.961 | locus YLR384C, strain iki3, stronger effect = lower value 0.995 | locus YML120C, strain ndi1, stronger effect = lower value 0.931 | locus YMR058W, strain fet3, stronger effect = lower value 0.982 | locus YMR125W, strain sto1, stronger effect = lower value 0.936 | locus YMR129W, stronger effect = lower value 0.995 | locus YMR205C, strain PFK2, stronger effect = lower value 0.925 | locus YMR231W, strain pep5, stronger effect = lower value 1.02 | locus YNL183C, strain NPR1, stronger effect = lower value 0.968 | locus YNL209W, strain ssb2, stronger effect = lower value 0.932 | locus YNL248C, strain rpa49, stronger effect = lower value 0.98 | locus YNL322C, strain KRE1 (second series), stronger effect = lower value 0.996 | locus YNR049C, strain mso1, stronger effect = lower value 0.992 | locus YOR001W, strain rrp6, stronger effect = lower value 1.01 | locus YOR070C, strain gyp1, stronger effect = lower value 0.988 | locus YOR080W, strain dia2, stronger effect = lower value 1 | locus YOR083W, strain WHI5, stronger effect = lower value 0.908 | locus YOR106W, strain vam3, stronger effect = lower value 0.883 | locus YOR231W, strain MKK1, stronger effect = lower value 0.937 | locus YOR265W, strain rbl2, stronger effect = lower value 0.981 | locus YOR270C, strain vph1, stronger effect = lower value 0.95 | locus YPL051W, strain arl3, stronger effect = lower value 0.942 | locus YPL078C, strain atp4, stronger effect = lower value 0.896 | locus YPL106C, strain sse1, stronger effect = lower value 0.973 | locus YPL240C, strain hsp82, stronger effect = lower value 0.996 | locus YPL256C, strain CLN2, stronger effect = lower value 0.939
active: locus YAL026C, strain drs2, stronger effect = lower value 0.838 | locus YDR137W, strain rgp1, stronger effect = lower value 1.17 [resistant] | locus YDR392W, strain spt3, stronger effect = lower value 0.452 | locus YER155C, strain BEM2 (second series), stronger effect = lower value 0.644 | locus YNL071W, strain lat1, stronger effect = lower value 0.863 | locus YOR290C, strain snf2, stronger effect = lower value 0.844
